The nature of assay [1]: qHTS assay to identify small molecule antagonists of the peroxisome proliferator-activated receptor gamma (PPARg) signaling pathway - cell viability counter screen (AID 743194). Further: nearly all actives have a fitted effect of over 55% in size. The method in brief: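 Viability was measured as CellTiter-Glo luminescence in GeneBLAzer PPARg UAS-bla HEK293H cells. These cells had been exposed 17 h at 37 C to compounds together with rosiglitazone at 50 nM final, with the beta-lactamase readout taken in the same wells.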

A short description of assay [2]: qHTS assay for small molecule agonists of the antioxidant response element (ARE) signaling pathway - cell viability counter screen (AID 743203; calls by dose curve; further: nearly all actives have a fitted effect of over 55% in size). The method in brief: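 ARE-bla HepG2 cells were plated, rested 5 h at 37C/5% CO2, then exposed to compounds in DMSO for 16 h. Viability was read as CellTiter-Glo luminescence after 30 min at room temperature, in the same wells as the ARE screen.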

Assay [3] is described as follows: qHTS assay for small molecule activators of the heat shock response signaling pathway - cell viability counter screen (AID 743209). Further: nearly all actives have a fitted effect of over 50% in size. The method in brief: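 HSE-bla HeLa cells plated overnight, then exposed to Tox21 compounds (23 nL in DMSO) for 5 h at 37 C. After the bla reporter read, CellTiter-Glo was added in the same wells and luminescence read after 30 min at room temperature.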
In general terms: Quantitative high-throughput screening tests each substance at several concentrations.

Assay [4] is described as follows: qHTS assay for small molecule activators of the heat shock response signaling pathway (AID 743210; active means well fitted activation curve with a large enough effect in the signal ratio in the repeat runs, with a control signal flat, not every such curve was filed as active; the % refers to the signal ratio;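 further: HeLa cells with beta-lactamase reporter driven by heat shock elements; series mostly up to about 63 µM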). The essentials:
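HeLa HSE-bla cells, overnight plating; cpd in DMSO 5 h, 37 C; LiveBLAzer B/G FRET substrate 2.5 h RT; fluorescence intensity read.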

A short description of assay [5]: qHTS assay to identify small molecule agonists of the peroxisome proliferator-activated receptor delta (PPARd) signaling pathway - cell viability counter screen (AID 743211). Further: nearly all actives have a fitted effect of over 55% in size. The method in brief:
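Counter screen for cytotoxicity run in parallel with the PPARd reporter screen. Beta-lactamase reporter HEK293H cells exposed to compounds 17 h; ATP-based CellTiter-Glo luminescence quantified viability.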

The nature of assay [6]: qHTS assay for small molecule agonists of the antioxidant response element (ARE) signaling pathway (AID 743202; active means well fitted activation curve with a large enough effect in the signal ratio in the repeat runs, not every such curve was filed as active; the % refers to the signal ratio; further: potency means the concentration at half of the fitted maximal effect). The method in brief: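 Quantitative high-throughput format in HepG2 cells bearing an integrated ARE-beta-lactamase reporter. Compound exposure lasted 16 h at 37 C, and fluorescence was read 2 h after adding LiveBLAzer B/G substrate at room temperature.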
The target of assay [7] is Peroxisome proliferator-activated receptor gamma (Homo sapiens) (UniProt P37231). The assay can be described thus: qHTS assay to identify small molecule antagonists of the peroxisome proliferator-activated receptor gamma (PPARg) signaling pathway (AID 743191; calls by dose curve; further: series mostly up to about 63 µM; nearly all actives have a fitted effect of over 30% in size). The method in brief: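 Beta-lactamase reporter under UAS control in HEK293H PPARg-bla cells; compound treatment 17 h at 37C. Read-out: fluorescence intensity after 1 h room-temperature incubation with LiveBLAzer B/G FRET substrate.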
Chain of Peroxisome proliferator-activated receptor gamma (Homo sapiens) (P37231 whole entry, looked up): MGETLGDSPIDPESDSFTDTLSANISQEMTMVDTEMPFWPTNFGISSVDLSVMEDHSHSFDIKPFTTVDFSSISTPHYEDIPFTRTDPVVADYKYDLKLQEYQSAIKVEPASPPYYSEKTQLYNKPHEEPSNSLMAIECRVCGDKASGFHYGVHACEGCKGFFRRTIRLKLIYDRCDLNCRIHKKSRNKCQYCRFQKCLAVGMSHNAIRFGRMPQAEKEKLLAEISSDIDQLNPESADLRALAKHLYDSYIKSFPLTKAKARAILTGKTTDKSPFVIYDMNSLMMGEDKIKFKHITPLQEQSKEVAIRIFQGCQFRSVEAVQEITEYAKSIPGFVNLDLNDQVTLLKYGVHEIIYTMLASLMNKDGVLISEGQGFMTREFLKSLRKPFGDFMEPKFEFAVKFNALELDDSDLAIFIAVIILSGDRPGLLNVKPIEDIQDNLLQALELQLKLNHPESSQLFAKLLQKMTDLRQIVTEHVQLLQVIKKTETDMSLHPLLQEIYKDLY

For assay [8], the target named is Estrogen receptor (Homo sapiens) (UniProt P03372). Description: qHTS assay to identify small molecule antagonists of the estrogen receptor alpha (ER-alpha) signaling pathway (AID 743069; active means well fitted curve in the direction sought with a large enough effect in the signal ratio in the repeat runs, not every such curve was filed as active; the % refers to the signal ratio). The method in brief: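 ER-alpha-UAS-bla GripTite HEK293 line; 2% charcoal-stripped FBS overnight; plated, 4 hr 37C/5% CO2; cpd in DMSO + 17beta-estradiol, 18 hr 37C; LiveBLAzer B/G FRET substrate 2 hr RT; fluorescence intensity.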
Chain of Estrogen receptor (Homo sapiens) (P03372 whole entry, looked up): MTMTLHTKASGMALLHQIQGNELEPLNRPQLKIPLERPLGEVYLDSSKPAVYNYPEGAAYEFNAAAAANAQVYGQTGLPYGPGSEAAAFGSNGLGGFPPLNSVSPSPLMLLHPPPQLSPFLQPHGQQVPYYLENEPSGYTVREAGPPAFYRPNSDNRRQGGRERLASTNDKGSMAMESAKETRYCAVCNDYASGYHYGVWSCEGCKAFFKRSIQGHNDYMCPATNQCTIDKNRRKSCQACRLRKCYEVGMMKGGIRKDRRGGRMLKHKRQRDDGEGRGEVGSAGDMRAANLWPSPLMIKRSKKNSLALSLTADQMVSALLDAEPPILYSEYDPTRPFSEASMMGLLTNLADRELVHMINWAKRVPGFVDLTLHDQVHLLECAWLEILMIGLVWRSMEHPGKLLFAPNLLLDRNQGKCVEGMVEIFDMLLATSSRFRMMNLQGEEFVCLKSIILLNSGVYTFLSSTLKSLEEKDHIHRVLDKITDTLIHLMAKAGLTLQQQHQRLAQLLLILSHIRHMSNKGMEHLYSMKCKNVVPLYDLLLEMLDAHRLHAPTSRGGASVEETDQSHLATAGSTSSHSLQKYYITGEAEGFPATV

A short description of assay [9]: qHTS assay to identify small molecule antagonists of the estrogen receptor alpha (ER-alpha) signaling pathway - cell viability counter screen (AID 743074; calls by dose curve;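 further: HEK293 cells carrying ER-alpha-UAS-bla reporter stimulated with 17beta-estradiol; nearly all actives have a fitted effect of over 45% in size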).
Assay [10] has as its target Estrogen receptor (Homo sapiens) (UniProt P03372). The assay can be described thus: qHTS assay to identify small molecule agonists of the estrogen receptor alpha (ER-alpha) signaling pathway (AID 743075; calls by dose curve;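 further: HEK293 GripTite cells with ER-alpha and UAS-driven beta-lactamase reporter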).
For assay [11] the target is unchanged. Description: qHTS assay to identify small molecule agonists of the estrogen receptor alpha (ER-alpha) signaling pathway using the BG1 cell line (AID 743079). Further: nearly all actives have a fitted effect of over 20% in size.
A short description of assay [12]: qHTS assay to identify small molecule antagonists of the estrogen receptor alpha (ER-alpha) signaling pathway using the BG1 cell line - cell viability counter screen (AID 743081).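 Further: compound given together with 17beta-estradiol as the ER stimulus; series mostly up to about 70 µM; nearly all actives have a fitted effect of over 45% in size.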
A further assay concerns the target Aromatase (Homo sapiens) (UniProt P11511). Description: qHTS assay to identify aromatase inhibitors (AID 743083). Further: series mostly up to about 70 µM; nearly all actives have a fitted effect of over 55% in size.
The nature of assay [13]: qHTS assay to identify aromatase inhibitors - cell viability counter screen (AID 743084).
Assay [14] concerns the target Aryl hydrocarbon receptor (Homo sapiens) (UniProt P35869). The assay can be described thus: qHTS assay to identify small molecule that activate the aryl hydrocarbon receptor (AhR) signaling pathway (AID 743085).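 Further: HG2L7.5c1 human HepG2 liver cells with stably integrated DRE-driven firefly reporter; series mostly up to about 70 µM; nearly all actives have a fitted effect of over 15% in size.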 The essentials:
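Compounds were tested in HepG2 hepatocellular carcinoma cells harbouring a stably integrated luciferase gene under control of 20 DREs. Increased reporter signal after 24 h treatment at 37C was taken as AhR activation.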

A short description of assay [15]: qHTS assay to identify small molecule that activate the aryl hydrocarbon receptor (AhR) signaling pathway - cell viability counter screen (AID 743086).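 Further: HepG2 liver cells carrying the AhR DRE luciferase reporter; series mostly up to about 70 µM; nearly all actives have a fitted effect of over 45% in size.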 The essentials:
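Cytotoxicity counter screen: CellTiter-Fluor signal (30 min, 37 C) in 4000 HepG2 cells/well carrying the DRE-luciferase reporter, following 24 h compound exposure at 37 C.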

Assay [16] addresses Peroxisome proliferator-activated receptor gamma (Homo sapiens) (UniProt P37231). The assay can be described thus: qHTS assay to identify small molecule agonists of the peroxisome proliferator-activated receptor gamma (PPARg) signaling pathway (AID 743094; active means well fitted activation curve with a large enough effect in the signal ratio in the repeat runs, not every such curve was filed as active; the % refers to the signal ratio). The method in brief: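 GeneBLAzer PPARg UAS-bla HEK293H cells were plated, rested 5 h, then exposed to compounds for 17 h at 37C. Beta-lactamase activity was read by LiveBLAzer B/G FRET substrate fluorescence after 1 h at room temperature.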

A short description of assay [17]: qHTS assay to identify small molecule antagonists of the estrogen receptor alpha (ER-alpha) signaling pathway using the BG1 cell line (AID 743080; calls by dose curve;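 further: BG1 cells stimulated with 17beta-estradiol alongside compound; series mostly up to about 70 µM; nearly all actives have a fitted effect of over 25% in size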). The essentials: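 Luminescence from a 4×ERE-luciferase reporter in BG1-Luc-4E2 cells served as read-out. Cells, pre-cultured 5 days in stripped-serum phenol-red-free medium, were exposed to compound with 17beta-estradiol co-stimulation for 21.5 h at 37 C.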

Records with an inconclusive call do not appear. Values without a mark were called inactive. The source made the active and inactive calls. Unless noted, the call rests on the fitted dose curve; in most records, active means well fitted curve in the direction sought with a large enough effect in the repeat runs; inconclusive means weak or mixed curves; inactive means no such curve, though single readings can be large; an effect the other way counts as inactive or inconclusive.

Chain of Aryl hydrocarbon receptor (Homo sapiens) (P35869 whole entry, looked up): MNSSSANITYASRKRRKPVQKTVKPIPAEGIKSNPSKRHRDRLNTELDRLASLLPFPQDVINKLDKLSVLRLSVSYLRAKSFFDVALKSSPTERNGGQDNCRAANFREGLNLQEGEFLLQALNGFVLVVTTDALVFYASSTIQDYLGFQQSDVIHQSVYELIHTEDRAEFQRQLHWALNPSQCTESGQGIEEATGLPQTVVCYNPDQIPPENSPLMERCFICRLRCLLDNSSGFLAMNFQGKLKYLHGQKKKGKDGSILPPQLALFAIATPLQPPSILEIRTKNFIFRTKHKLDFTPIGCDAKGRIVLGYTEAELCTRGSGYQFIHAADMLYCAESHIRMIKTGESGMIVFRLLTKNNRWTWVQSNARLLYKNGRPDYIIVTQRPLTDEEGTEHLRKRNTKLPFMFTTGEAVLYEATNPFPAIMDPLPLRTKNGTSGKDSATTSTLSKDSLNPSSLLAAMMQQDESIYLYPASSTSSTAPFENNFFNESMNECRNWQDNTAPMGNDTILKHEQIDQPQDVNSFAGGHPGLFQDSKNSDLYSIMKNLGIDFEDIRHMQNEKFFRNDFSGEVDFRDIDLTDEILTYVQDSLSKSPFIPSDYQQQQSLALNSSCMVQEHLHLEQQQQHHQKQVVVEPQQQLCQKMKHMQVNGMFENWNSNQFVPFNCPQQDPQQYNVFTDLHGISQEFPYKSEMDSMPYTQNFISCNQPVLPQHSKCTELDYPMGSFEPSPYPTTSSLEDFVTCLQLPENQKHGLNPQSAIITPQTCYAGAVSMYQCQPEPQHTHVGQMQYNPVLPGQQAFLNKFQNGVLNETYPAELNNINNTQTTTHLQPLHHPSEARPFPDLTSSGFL
Chain of Aromatase (Homo sapiens) (P11511 whole entry, looked up): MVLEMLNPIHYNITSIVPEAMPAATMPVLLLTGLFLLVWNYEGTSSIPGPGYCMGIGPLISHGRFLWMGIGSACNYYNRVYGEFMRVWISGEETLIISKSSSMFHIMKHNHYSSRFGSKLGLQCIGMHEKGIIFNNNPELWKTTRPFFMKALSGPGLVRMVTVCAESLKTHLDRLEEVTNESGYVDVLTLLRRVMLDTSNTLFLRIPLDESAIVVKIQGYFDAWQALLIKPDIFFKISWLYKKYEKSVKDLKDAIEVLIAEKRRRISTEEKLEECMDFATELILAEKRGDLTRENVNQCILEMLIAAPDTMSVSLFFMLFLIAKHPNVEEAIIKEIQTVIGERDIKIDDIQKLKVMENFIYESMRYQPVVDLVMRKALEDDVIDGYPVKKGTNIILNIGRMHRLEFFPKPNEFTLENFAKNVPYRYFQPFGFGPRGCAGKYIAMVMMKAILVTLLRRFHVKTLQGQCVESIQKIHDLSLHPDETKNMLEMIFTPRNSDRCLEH

Take `CC(C)C(=O)Nc1cccc(C2CN3CCSC3=N2)c1` (stereo not given): the outcome in [1], in assay [2], in assay [4] and in assay [5] was inactive. Besides, the Potency result in assay [3] was “inactive”.
On to `CC(=O)O[C@@H]1CC2C3CCc4cc(OC(=O)c5ccccc5)ccc4C3CCC2(C)[C@H]1OC(C)=O` (stereo not given in full), for which the Potency entry in assay [6] and in [3] was “inactive” in each case. The result in [2], in [4] and in assay [5] was inactive.
As to `COC(=O)c1ccc(NC(C)=O)cc1OC`, the result in assay [7], in assay [1], in [2], in assay [4] and in assay [5] was inactive. Besides, the Potency entry in assay [6] and in assay [3] was “inactive” throughout.
Turning to `CCCCNCC`, the compound was classed as inactive in assay [8], in [12], in [13], in assay [15], in [16] and in assay [7]. The compound was called inactive in assay [1], in assay [2] and in assay [5]. The Potency result (in [9]; in [10]; in [11]; in the assay with Aromatase (Homo sapiens); in assay [14]; in assay [6]) was “inactive” each time. In [3], the Potency result is “inactive”.
For the compound `CC/C=C\CCOC(=O)c1ccccc1`, the result in assay [8], in assay [12], in assay [13], in assay [16], in [1] and in [2] was inactive. Also, the compound was classed as inactive in assay [4]. The Potency entry (in [9]; in assay [10]; in [11]; in [17]; with Aromatase (Homo sapiens); in assay [14]) was “inactive” in each case. Also, the Potency result in assay [6] and in assay [3] was “inactive” throughout.
In the case of `CCN(CC)CC(=O)Oc1ccc(NC(C)=O)cc1`, the compound was called inactive in assay [7], in assay [1], in assay [2], in assay [4] and in assay [5]. Moreover, the Potency entry in assay [6] and in assay [3] was “inactive” each time.
With `CNC(=O)c1c(I)c(NC(C)=O)c(I)c(C(=O)O)c1I`, the compound was classed as inactive in [1], in [2], in assay [4] and in assay [5]. In addition, the Potency entry in assay [6] and in assay [3] was “inactive” throughout.
For the compound `CC(C)=CCC/C(C)=C\C#N`, the compound was classed as inactive in assay [8], in [12], in [13], in assay [16], in assay [7] and in [1]. The compound was called inactive in [2], in assay [4] and in assay [5]. Besides, the Potency entry (in [9]; in assay [10]; in assay [11]; in assay [17]; in the assay with Aromatase (Homo sapiens); in assay [14]) was “inactive” in each case. Besides, the Potency entry in [6] and in [3] was “inactive” each time.
Consider `CCCCC(O)/C=C(C)/C=C/C=C/C(=O)N1CCCC1=O` (stereo not given), for which the result in [1], in assay [2], in assay [4] and in [5] was inactive. Besides, the Potency entry in assay [6] and in assay [3] was “inactive” throughout.
In the case of `CCCCc1ccc(Cl)cc1`, the compound was classed as inactive in assay [8], in assay [12], in [13], in assay [15], in assay [16] and in assay [7]. Also, the compound was classed as inactive in assay [1] and in assay [4]. For the same compound, the Potency result (in [9]; in [10]; in assay [11]; in [17]; in the assay with Aromatase (Homo sapiens); in assay [3]) was “inactive” each time.
For `Cc1cc2c(cc1CC(=O)c1sccc1S(=O)(=O)Nc1onc(C)c1Cl)OCO2`, the outcome in assay [1], in [2], in [4] and in assay [5] was inactive. Also, in [3], the Potency result was “inactive”.
As for `Cc1cc(=O)oc2cc(O[C@@H]3SC[C@@H](O)[C@H](O)[C@H]3O)ccc12`, the call in [7], in assay [4] and in [5] was inactive. Moreover, the Potency result in [6] was “inactive”.
For `CC(=O)/C=C/C=C1/C2CCC(C2)C1(C)C` (stereo not given), the outcome in assay [7], in [1], in assay [4] and in assay [5] was inactive. In assay [6], the Potency entry is “inactive”.
Consider `C[C@]12C=CC(=O)C=C1[C@@H](F)C[C@@H]1[C@@H]2[C@@H](O)C[C@@]2(C)[C@H]1CC[C@]2(O)C(=O)CO`, for which the Potency entry (in assay [9]; in assay [10]; with Aromatase (Homo sapiens); in [6]; in assay [3]) was “inactive” each time. The call in assay [12], in assay [13], in [15], in assay [16], in [7] and in [2] was inactive. The outcome in assay [4] and in [5] was inactive.
On to `CO/N=C(\C(=O)O)c1csc(NC(=O)CCl)n1`, for which the compound was classed as inactive in assay [1], in assay [2] and in [4]. Further, the Potency in assay [6] was 13.3 µM (active). For the same compound, the Potency entry in [3] was “inactive”.
In the case of `COc1ccccc1N1CCN(CC(O)COc2cc(OC)c(OC)c(OC)c2)CC1` (stereo not given), the compound was called inactive in [1], in [2], in assay [4] and in assay [5]. The Potency entry in [3] was “inactive”.
`COC(=O)c1cc(Cl)c(NC(C)=O)cc1OC`: the outcome in assay [7], in assay [1], in [2], in [4] and in [5] was inactive. Moreover, the Potency result in assay [6] and in assay [3] was “inactive” throughout.
As to `CCCCC(CC)COC(=O)CC#N` (stereo not given), the outcome in assay [8], in assay [12], in [13], in assay [15], in [16] and in [7] was inactive. Besides, the call in assay [2] and in assay [4] was inactive. In addition, the Potency entry (in [10]; in assay [11]; in [17]; with Aromatase (Homo sapiens); in [14]; in assay [6]) was “inactive” each time. For the same compound, the Potency result in assay [3] is “inactive”.
`N#Cc1cc(NC(=O)C(=O)O)c(Cl)c(NC(=O)C(=O)O)c1`: the outcome in assay [7], in assay [1], in assay [2], in assay [4] and in assay [5] was inactive. Besides, the Potency result in assay [6] and in assay [3] was “inactive” in each case.
For the compound `Clc1ccc2c(c1)Nc1ccccc1S2`, the Potency in [6] was 29.8 µM (active). Also, the outcome in assay [2], in [4] and in assay [5] was inactive. The Potency result in [3] was “inactive”.
As to `CN1C(CCl)Nc2cc(Cl)c(S(N)(=O)=O)cc2S1(=O)=O` (stereo not given), the result in [8], in assay [12], in assay [13], in assay [15], in assay [16] and in [7] was inactive. For the same compound, the call in [1], in assay [2] and in assay [4] was inactive. Besides, the Potency result (in assay [9]; in assay [10]; in assay [11]; with Aromatase (Homo sapiens); in assay [14]) was “inactive” each time. Also, in [6], the Potency is 26.6 µM (active).
Regarding `CC1(C)S[C@@H]2[C@H](NC(=O)Cc3ccccc3)C(=O)N2[C@H]1C(=O)O` (tested in a mixture with another compound), the call in assay [8], in assay [12], in assay [13], in assay [15], in assay [16] and in assay [7] was inactive. The call in assay [2], in assay [4] and in [5] was inactive. Moreover, the Potency entry (in assay [9]; in assay [10]; in assay [11]; in the assay with Aromatase (Homo sapiens); in assay [14]; in assay [6]) was “inactive” each time. In assay [3], the Potency entry is “inactive”.

The record behind these values is PubChem BioAssay (Tox21).
